For part of these data: Entries with a potency or affinity are not part of this list.
Tests used:
Parameters in all cases: scale not given: direction of the effect not stated beside the values
[1] = target: Protein translocase subunit SecA (Escherichia coli (strain K12)) (UniProt P10408); test: Assay to Identify E. coli SecA ATPase Inhibitors; format: functional; details: 30 µM
[2] = target: T1, Ubiquitin-activating enzyme e1, putative (Leishmania donovani (strain BPK282A1)) (UniProt E9BSI1); test: Leishmania donovani Ubiquitin Activating Enzyme (LdE1); format: functional; details: 30 µM
T1 sequence (whole entry): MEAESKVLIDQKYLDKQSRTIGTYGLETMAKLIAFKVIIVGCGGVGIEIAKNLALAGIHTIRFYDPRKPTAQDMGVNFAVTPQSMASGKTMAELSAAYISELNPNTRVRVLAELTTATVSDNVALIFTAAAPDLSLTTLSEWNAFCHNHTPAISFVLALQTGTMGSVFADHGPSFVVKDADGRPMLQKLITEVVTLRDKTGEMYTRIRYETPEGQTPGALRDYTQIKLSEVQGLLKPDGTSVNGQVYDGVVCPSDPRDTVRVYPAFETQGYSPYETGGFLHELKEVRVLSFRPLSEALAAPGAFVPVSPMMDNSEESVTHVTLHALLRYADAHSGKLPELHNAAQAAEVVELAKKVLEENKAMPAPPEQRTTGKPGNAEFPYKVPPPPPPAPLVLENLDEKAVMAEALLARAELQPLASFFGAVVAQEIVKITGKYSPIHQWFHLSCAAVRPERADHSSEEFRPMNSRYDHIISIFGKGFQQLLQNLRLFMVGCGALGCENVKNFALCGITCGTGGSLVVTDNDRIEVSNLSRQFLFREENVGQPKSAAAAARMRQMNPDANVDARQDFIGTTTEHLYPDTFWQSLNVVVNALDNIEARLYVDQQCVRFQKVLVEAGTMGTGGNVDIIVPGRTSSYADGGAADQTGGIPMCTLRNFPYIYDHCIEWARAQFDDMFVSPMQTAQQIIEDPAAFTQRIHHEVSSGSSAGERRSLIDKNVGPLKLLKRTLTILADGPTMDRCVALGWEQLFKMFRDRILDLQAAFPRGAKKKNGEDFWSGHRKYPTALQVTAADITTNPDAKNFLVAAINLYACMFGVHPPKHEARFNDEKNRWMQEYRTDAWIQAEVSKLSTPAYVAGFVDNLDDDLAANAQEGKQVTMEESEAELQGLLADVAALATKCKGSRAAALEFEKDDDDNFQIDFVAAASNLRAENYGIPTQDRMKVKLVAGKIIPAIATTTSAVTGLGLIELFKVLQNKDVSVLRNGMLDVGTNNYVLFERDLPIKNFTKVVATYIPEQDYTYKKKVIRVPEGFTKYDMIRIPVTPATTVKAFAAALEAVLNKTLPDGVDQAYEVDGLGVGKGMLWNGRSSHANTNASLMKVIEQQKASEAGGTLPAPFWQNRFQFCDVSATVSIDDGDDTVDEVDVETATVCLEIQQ

[3] = target: Sialic acid-binding Ig-like lectin 9 (Homo sapiens) (UniProt Q9Y336); test: Hs-Siglec9 ALPHAscreen SOP 20170721; details: 10 µM
[4] = test system: Trypanosoma cruzi; test: Trypanosoma cruzi phosphomannomutase and mannose-1-phosphate guanylyltransferase assay; format: functional; details: 10 µM
[5] = target: T2, Arginase-2, mitochondrial (Homo sapiens) (UniProt P78540); test: in vitro enzyme assay to detect the production of urea directly proportional to the activity of Arginase II; format: functional; details: 33.3 µM; further: in the data most compounds retested in dose-response had high values
T2 sequence (whole entry): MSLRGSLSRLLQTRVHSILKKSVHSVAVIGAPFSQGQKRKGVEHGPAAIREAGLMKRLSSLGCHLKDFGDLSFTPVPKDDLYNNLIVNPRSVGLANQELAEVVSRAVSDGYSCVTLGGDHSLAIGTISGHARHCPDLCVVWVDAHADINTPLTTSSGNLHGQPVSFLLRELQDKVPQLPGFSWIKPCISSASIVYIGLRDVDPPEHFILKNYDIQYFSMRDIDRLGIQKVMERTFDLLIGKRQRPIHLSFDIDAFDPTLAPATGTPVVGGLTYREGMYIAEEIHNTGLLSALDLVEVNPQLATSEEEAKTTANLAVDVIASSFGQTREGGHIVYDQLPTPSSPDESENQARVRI

[6] = target: T3, Proteasome subunit beta (Trypanosoma cruzi) (UniProt O96673); test: Trypanosoma cruzi proteasome chymotrypsin-like activity (TcProtChymo) assay.; further: in the data most compounds retested in dose-response had high values; format: functional; details: 9.37 µM
T3 sequence (whole entry): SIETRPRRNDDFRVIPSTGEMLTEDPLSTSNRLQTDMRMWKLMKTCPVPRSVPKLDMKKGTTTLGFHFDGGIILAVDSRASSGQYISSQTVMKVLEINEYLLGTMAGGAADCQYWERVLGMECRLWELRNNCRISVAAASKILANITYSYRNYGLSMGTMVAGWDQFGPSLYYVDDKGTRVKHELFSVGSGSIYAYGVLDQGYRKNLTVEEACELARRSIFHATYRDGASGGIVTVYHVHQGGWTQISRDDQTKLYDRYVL

[7] = species: Homo sapiens; test: To identify inhibition of the IFN signalling (Jak-Stat) pathway via expression of an eGFP reporter gene under the control of an IFN-stimulated response element (ISRE) containing MxA promoter.; format: functional; details: 30 µM
[8] = target: T4, Tyrosyl-tRNA synthetase, putative (Trypanosoma cruzi (strain CL Brener)) (UniProt Q4DSP6); test: Trypanosoma cruzi tyrosyl tRNA synthetase (TcYRS) _High Tyrosine SOP; format: functional; details: 30 µM; further: in the data most compounds retested in dose-response had high values
T4 sequence (whole entry): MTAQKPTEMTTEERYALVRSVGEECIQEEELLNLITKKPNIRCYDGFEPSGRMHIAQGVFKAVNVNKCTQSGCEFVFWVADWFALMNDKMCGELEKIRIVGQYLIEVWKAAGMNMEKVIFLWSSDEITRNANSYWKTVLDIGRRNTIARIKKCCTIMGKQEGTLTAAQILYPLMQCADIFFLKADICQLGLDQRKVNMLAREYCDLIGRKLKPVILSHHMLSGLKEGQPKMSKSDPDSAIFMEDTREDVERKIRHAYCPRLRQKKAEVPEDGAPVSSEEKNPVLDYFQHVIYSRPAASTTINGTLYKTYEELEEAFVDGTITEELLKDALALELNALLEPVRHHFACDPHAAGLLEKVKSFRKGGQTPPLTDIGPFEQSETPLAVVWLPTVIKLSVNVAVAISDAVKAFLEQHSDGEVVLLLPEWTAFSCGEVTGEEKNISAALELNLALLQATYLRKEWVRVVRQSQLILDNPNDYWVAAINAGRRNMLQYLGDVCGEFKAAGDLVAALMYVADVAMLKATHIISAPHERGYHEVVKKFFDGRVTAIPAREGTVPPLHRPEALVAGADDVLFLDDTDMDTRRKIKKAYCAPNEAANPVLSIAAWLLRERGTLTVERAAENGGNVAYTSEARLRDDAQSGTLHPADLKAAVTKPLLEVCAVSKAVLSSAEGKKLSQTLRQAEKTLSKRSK

[9] = target: T4, Tyrosyl-tRNA synthetase, putative (Trypanosoma cruzi (strain CL Brener)); test: Trypanosoma cruzi tyrosyl tRNA synthetase (TcYRS) SOP; format: functional; details: 30 µM
[10] = target: Chromo domain-containing protein 1 (Saccharomyces cerevisiae (strain ATCC 204508 / S288c) (Baker's yeast)) (UniProt P32657); test: ScCHD-1 Enzyme Inhibition Assay; format: functional; details: 30 µM; further: in the data most compounds retested in dose-response had high values
Sequence of Chromo domain-containing protein 1 (Saccharomyces cerevisiae (strain ATCC 204508 / S288c) (Baker's yeast)) (P32657 whole entry, the tested form may be a part): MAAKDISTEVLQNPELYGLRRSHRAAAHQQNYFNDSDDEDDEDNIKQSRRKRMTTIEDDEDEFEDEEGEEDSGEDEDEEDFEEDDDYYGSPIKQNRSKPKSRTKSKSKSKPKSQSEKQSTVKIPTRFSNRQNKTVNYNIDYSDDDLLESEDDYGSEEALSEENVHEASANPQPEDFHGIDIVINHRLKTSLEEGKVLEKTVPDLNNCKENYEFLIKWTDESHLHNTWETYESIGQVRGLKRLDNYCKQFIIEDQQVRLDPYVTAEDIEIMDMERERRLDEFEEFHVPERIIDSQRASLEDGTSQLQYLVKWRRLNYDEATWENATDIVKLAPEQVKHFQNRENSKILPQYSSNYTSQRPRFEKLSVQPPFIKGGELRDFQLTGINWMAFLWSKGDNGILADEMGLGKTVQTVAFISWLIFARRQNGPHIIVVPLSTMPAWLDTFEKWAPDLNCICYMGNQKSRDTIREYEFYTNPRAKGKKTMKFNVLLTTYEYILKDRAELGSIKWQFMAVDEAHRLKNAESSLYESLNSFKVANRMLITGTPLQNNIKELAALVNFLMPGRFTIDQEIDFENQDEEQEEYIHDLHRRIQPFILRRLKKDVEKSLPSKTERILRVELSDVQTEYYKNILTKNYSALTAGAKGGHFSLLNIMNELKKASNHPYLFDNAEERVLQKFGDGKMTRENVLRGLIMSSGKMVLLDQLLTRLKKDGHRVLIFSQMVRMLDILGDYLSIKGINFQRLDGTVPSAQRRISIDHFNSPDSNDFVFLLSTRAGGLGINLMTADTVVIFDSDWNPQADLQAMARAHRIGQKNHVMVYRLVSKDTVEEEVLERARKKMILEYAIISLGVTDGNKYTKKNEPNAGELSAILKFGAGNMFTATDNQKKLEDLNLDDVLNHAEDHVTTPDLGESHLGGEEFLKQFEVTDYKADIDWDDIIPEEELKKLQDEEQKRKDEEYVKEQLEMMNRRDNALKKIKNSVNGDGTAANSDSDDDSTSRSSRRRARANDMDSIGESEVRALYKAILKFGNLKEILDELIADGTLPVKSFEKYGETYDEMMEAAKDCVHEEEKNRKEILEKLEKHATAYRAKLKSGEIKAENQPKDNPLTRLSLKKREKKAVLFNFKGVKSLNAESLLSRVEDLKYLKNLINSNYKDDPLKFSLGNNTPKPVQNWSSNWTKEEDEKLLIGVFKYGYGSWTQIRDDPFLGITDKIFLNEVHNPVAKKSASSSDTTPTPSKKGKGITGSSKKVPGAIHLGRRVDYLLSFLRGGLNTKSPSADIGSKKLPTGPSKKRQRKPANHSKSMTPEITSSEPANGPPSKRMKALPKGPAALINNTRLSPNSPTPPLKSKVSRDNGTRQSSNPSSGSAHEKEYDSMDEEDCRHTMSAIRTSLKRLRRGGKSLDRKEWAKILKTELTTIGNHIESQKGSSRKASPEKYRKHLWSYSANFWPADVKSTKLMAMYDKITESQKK

Sequence of Sialic acid-binding Ig-like lectin 9 (Homo sapiens) (Q9Y336 whole entry): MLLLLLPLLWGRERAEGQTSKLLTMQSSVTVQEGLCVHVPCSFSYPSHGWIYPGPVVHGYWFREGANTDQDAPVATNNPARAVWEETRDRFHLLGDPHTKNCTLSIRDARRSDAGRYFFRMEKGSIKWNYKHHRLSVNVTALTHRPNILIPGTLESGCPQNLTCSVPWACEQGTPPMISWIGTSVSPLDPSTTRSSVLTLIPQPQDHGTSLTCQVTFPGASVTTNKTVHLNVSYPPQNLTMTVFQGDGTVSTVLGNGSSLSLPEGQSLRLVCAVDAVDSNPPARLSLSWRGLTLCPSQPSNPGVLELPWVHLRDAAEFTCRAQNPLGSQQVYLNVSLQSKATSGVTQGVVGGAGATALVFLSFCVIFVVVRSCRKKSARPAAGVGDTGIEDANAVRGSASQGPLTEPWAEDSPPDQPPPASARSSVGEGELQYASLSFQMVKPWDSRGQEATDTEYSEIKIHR
Sequence of Protein translocase subunit SecA (Escherichia coli (strain K12)) (P10408 whole entry): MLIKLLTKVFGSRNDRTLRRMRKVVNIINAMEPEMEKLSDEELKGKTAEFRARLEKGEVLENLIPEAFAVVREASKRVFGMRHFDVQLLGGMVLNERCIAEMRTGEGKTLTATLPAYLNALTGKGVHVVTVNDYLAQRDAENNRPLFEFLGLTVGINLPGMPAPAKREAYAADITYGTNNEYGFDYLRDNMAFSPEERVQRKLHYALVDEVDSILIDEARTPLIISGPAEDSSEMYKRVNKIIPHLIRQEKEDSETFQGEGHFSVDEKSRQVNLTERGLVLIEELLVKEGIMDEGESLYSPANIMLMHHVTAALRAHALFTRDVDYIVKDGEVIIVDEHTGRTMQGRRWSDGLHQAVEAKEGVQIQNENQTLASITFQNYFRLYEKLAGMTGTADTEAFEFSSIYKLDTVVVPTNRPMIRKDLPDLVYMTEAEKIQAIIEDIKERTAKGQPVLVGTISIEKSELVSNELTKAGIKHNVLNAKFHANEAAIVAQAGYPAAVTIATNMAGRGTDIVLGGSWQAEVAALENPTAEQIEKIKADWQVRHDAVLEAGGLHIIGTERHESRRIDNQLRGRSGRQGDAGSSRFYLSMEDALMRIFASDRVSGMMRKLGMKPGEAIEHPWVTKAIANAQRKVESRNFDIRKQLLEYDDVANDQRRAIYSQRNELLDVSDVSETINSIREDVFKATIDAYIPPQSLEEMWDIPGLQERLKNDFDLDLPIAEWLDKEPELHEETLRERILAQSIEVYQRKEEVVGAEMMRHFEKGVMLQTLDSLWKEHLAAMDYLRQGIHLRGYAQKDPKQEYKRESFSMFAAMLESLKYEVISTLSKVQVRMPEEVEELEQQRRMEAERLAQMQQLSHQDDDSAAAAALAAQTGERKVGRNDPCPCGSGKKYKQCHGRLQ

## Cc1cc(CN(C)C(=O)NCC(C)N2CCc3ccccc32)no1 (stereo not given)
[1]
  Percent Effect: -2.85%
[2]
  Percent Effect: -2.6%
[3]
  Percent Effect: 14.4%
[4]
  Percent Effect: 1.31%
[5]
  Percent Effect: -2.25%
[6]
  Percent Effect: -2.46%
[7]
  Percent Effect: -9.63%
[8]
  Percent Effect: 7.84%
[9]
  Percent Effect: 7.06%
[10]
  Percent Effect: 4.85%

## Cc1nc(C)n(CC2CCCN2Cc2ccn(-c3ccccc3)n2)n1 (stereo not given)
[1]
  Percent Effect: 0.0578%
[2]
  Percent Effect: -20.8%
[3]
  Percent Effect: 13.8%
[4]
  Percent Effect: 0.933%
[5]
  Percent Effect: -4.3%
[6]
  Percent Effect: 4.04%
[7]
  Percent Effect: 3.86%
[8]
  Percent Effect: 4.9%
[9]
  Percent Effect: 16.5%
[10]
  Percent Effect: -7.02%

## O=C(COc1ccc2c(c1)CCC2)NS(=O)(=O)c1cncc(Br)c1
[1]
  Percent Effect: -2.61%
[2]
  Percent Effect: 2.56%
[3]
  Percent Effect: 1.99%
[4]
  Percent Effect: 9.3%
[5]
  Percent Effect: -3.28%
[6]
  Percent Effect: 3.33%
[7]
  Percent Effect: 7.32%
[8]
  Percent Effect: -3.35%
[9]
  Percent Effect: 1.21%
[10]
  Percent Effect: 1.12%

## Cc1cc(C)c(OCC(=O)NS(=O)(=O)c2c(C)noc2C)c(C)c1
[1]
  Percent Effect: -3.67%
[2]
  Percent Effect: -2.56%
[3]
  Percent Effect: -14.2%
[4]
  Percent Effect: 5.54%
[5]
  Percent Effect: 1.23%
[6]
  Percent Effect: 1.11%
[7]
  Percent Effect: 7.01%
[8]
  Percent Effect: 1.44%
[9]
  Percent Effect: 10.8%
[10]
  Percent Effect: 1.12%

## COC(=O)CC(c1ccc(OC)c(OC)c1)c1oc(C)cc(=O)c1O (stereo not given)
[1]
  Percent Effect: -11%
[2]
  Percent Effect: 2.7%
[3]
  Percent Effect: 0.92%
[4]
  Percent Effect: -4.75%
[5]
  Percent Effect: -10.1%
[6]
  Percent Effect: 4.45%
[7]
  Percent Effect: 14.4%
[8]
  Percent Effect: -0.532%
[9]
  Percent Effect: -2.44%
[10]
  Percent Effect: -0.871%

## Cc1cnn(C2CCCN(C(=O)c3cc(C4CC4)on3)C2)c1 (stereo not given)
[1]
  Percent Effect: -4.9%
[2]
  Percent Effect: 10.3%
[3]
  Percent Effect: -6.25%
[4]
  Percent Effect: 5.16%
[5]
  Percent Effect: 0.82%
[6]
  Percent Effect: -0.939%
[7]
  Percent Effect: -0.883%
[8]
  Percent Effect: 4.31%
[9]
  Percent Effect: 10.8%
[10]
  Percent Effect: -1.27%

## CCn1ccnc1CNCC1CCN(CC(O)c2ccccc2)CC1 (stereo not given)
[1]
  Percent Effect: -3.91%
[2]
  Percent Effect: -5.13%
[3]
  Percent Effect: -9.4%
[4]
  Percent Effect: 5.92%
[5]
  Percent Effect: 11.9%
[6]
  Percent Effect: -2.13%
[7]
  Percent Effect: 4.15%
[8]
  Percent Effect: 3.35%
[9]
  Percent Effect: 6.02%
[10]
  Percent Effect: -1.13%

## Cc1noc(C)c1C(=O)NCc1ccc(N2CCOC(C)C2)nc1 (stereo not given)
[1]
  Percent Effect: -2.58%
[2]
  Percent Effect: 21.3%
[3]
  Percent Effect: -1.63%
[4]
  Percent Effect: -0.402%
[5]
  Percent Effect: -0.887%
[6]
  Percent Effect: 12.5%
[7]
  Percent Effect: 9.59%
[8]
  Percent Effect: 2.63%
[9]
  Percent Effect: 15.4%
[10]
  Percent Effect: -13.6%

## CC(=O)N1CCCn2nc(CNS(=O)(=O)N3CCCCCC3)cc2C1
[1]
  Percent Effect: -5.72%
[2]
  Percent Effect: 0%
[3]
  Percent Effect: 0.997%
[4]
  Percent Effect: -2.81%
[5]
  Percent Effect: 1.75%
[6]
  Percent Effect: 11.6%
[7]
  Percent Effect: 4.54%
[8]
  Percent Effect: 2.66%
[9]
  Percent Effect: 9.76%
[10]
  Percent Effect: 2.81%

## Cc1ccc(F)cc1C(=O)N1C[C@@H](CN2CCOCC2)[C@@H](CO)C1
[1]
  Percent Effect: -9.2%
[2]
  Percent Effect: 8.11%
[3]
  Percent Effect: 5.12%
[4]
  Percent Effect: 2.23%
[5]
  Percent Effect: 4.54%
[6]
  Percent Effect: 9.76%
[7]
  Percent Effect: 2.21%
[8]
  Percent Effect: 5.85%
[9]
  Percent Effect: 9.76%
[10]
  Percent Effect: -3.39%

## CC(=O)N1C[C@@H](c2ccsc2)[C@@H]2CN(Cc3cccc(Cl)c3)CC[C@@H]21
[1]
  Percent Effect: -3.63%
[2]
  Percent Effect: 9.33%
[3]
  Percent Effect: 5.9%
[4]
  Percent Effect: -1.97%
[5]
  Percent Effect: 7.08%
[6]
  Percent Effect: 6.9%
[7]
  Percent Effect: 56.9%
[8]
  Percent Effect: 9.52%
[9]
  Percent Effect: 20%
[10]
  Percent Effect: -24.3%

## Cc1ccc2c(n1)N(Cc1cccnc1)CCN(C(=O)C1CCC1)C2
[1]
  Percent Effect: -1.28%
[2]
  Percent Effect: 6.49%
[3]
  Percent Effect: -4.98%
[4]
  Percent Effect: -4.77%
[5]
  Percent Effect: 7.29%
[6]
  Percent Effect: 11.4%
[7]
  Percent Effect: 16.9%
[8]
  Percent Effect: 4.74%
[9]
  Percent Effect: 7.69%
[10]
  Percent Effect: -6.47%
